Screening results as filed in PubChem BioAssay.
Shown are actives, neighbours in structure and some others; about 1.6% of the full set was active somewhere.
PERK inhibitor: human PERK inhibition, primary cell-based screen; CHO PERK-DD fusion, SEAP luminescence translation reporter; Q9NZJ5; inhibition, % at 5.6 µM; hit rate 0.17% among 220,000;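 active means inhibition above the mean inhibition of all tested compounds plus 3 SD, set separately per screening campaign, cut at about 2.9% in these data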;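 further: PERK kinase domain activated by AP20187 dimerizer at 100 nM; 0% = DMSO with dimerizer and 100% = rapamycin at 8.4 µM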
eIF4H FP inh: inhibitors of RNA binding by human eIF4H; Q15056; eIF4H fluorescence polarization binding assay; inhibition, % at 35 µM; hit rate 0.94% among 290,000; AID 2012;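 further: calls also rest on retests at 20 µM and on dose response follow-up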
PABP FP inh: PABP-poly(A) binding inhibition | P11940 | PABP-poly(A) RNA binding, fluorescence polarization | calls only at 35 µM | hit rate 1% among 290,000;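 further: calls also rest on retests at 20 µM and on dose response follow-up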
PABP1 MLLE inh: inhibitors of microRNA-mediated deadenylation, human PABP1 MLLE binding; P11940; GST-MLLE / FITC-PAM2 fluorescence polarization; inhibition, % at 20 µM; hit rate 0.36% among 360,000; AID 588489; in the data active means inhibition above about 35%, passing the limit was not always enough;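 further: plate controls were DMSO wells with GST-MLLE for no effect and wells lacking GST-MLLE protein for full effect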
eIF4E 4G PPI: inhibitors of eIF4E and eIF4G interaction in translation initiation; hit rate 0.37% among 220,000; P63073+Q04637; inhibition, % at 21.7 µM; TR-FRET eIF4E-eIF4GI(517-606) binding, 2 h;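 active means inhibition above about 30%, limit read from the data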;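 further: 0% = full FRET control wells and 100% = background wells lacking eIF4GI fragment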
Target sequence (P63073 whole entry, looked up, the tested form may be a part): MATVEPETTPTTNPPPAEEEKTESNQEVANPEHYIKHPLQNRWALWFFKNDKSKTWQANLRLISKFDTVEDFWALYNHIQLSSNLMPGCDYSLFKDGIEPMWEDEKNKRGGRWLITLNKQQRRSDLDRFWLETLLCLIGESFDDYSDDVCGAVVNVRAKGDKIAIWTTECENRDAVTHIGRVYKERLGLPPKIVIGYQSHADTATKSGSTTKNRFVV
Target sequence (Q04637 whole entry, looked up, the tested form may be a part): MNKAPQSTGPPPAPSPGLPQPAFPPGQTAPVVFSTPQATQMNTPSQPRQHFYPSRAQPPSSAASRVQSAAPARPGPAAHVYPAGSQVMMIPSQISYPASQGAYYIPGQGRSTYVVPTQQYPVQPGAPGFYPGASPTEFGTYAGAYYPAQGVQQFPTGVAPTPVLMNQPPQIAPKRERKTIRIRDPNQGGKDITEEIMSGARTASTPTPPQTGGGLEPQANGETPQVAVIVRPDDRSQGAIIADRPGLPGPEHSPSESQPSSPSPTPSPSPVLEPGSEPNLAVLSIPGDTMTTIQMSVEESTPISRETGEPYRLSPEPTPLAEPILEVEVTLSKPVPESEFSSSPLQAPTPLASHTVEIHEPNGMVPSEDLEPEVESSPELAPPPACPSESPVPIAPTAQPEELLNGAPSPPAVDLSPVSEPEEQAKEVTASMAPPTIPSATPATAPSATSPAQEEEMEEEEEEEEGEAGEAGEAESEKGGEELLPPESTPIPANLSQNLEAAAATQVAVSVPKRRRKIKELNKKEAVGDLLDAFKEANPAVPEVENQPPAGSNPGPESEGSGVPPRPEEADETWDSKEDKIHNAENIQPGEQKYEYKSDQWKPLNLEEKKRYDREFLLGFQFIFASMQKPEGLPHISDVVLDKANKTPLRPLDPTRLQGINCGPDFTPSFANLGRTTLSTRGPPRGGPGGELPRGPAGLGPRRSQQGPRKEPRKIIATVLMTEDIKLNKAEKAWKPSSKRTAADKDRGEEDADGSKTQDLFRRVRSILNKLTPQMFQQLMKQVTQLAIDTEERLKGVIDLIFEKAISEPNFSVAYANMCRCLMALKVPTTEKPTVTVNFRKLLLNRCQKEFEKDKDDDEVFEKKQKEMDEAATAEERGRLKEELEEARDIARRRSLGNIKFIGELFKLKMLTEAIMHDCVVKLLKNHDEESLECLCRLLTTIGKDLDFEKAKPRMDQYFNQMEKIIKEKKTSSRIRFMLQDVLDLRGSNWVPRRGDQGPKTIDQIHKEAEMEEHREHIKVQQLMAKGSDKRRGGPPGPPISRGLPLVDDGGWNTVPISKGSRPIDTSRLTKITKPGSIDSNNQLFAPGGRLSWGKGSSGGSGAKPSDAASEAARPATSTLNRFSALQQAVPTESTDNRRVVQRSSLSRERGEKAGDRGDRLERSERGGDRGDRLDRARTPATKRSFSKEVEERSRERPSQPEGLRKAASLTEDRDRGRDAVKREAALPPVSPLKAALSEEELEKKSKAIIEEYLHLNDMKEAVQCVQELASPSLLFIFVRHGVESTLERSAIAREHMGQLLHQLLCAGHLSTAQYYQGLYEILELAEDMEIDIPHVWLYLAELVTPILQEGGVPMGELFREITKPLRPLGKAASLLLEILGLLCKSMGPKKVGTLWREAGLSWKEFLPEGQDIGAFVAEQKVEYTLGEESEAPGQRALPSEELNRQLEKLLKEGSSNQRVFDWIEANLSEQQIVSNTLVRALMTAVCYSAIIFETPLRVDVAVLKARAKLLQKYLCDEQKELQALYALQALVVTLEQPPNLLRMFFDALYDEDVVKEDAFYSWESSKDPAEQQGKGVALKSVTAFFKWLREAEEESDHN
* = called active by the depositor; i = inactive; ? = inconclusive; nt = no result shown; + = active, no number; ! = repeats disagree; [ ] = another dose, or the depositor's remark. Unless noted, how the calls were made is not given here.

SMILES	PERK inhibitor	eIF4H FP inh	PABP FP inh	PABP1 MLLE inh	eIF4E 4G PPI
CCOC(=O)c1sc(=S)n(-c2ccccc2Cl)c1SC	0.8	-0.8	i	38.5*	4.3
O=C1/C(=C\c2ccco2)CCC/C1=C\c1ccco1	-0.7	86.2	i	-43.1	13.6
COc1ccccc1N1CCN(C(=O)[C@H](C)NS(=O)(=O)c2ccc3c(c2)OCCCO3)CC1	nt	nt	nt	41.0*	nt
Brc1ccc(-c2csc(/N=C/N3CCCC3)n2)cc1	1.0	+	+	10.6	-0.1
CC[C@@H]1C=C(C)C[C@H](C)C[C@H](OC)[C@H]2O[C@@](O)(C(=O)C(=O)N3CCCC[C@H]3C(=O)O[C@H](/C(C)=C/[C@@H]3CC[C@@H](O)[C@H](OC)C3)[C@H](C)[C@@H](O)CC1=O)[C@H](C)C[C@@H]2OC	95.5*	-4.0	i	nt	2.3
O=C(COc1ccc(Cl)cc1)NCc1ccc(F)cc1	nt	2.6	i	-0.4	nt
CCN(CC)CCn1c(SCC(=O)NCc2ccccc2)nc2c(sc3ccccc32)c1=O	0.3	4.5*	+	27.8	0.3
Cc1cc(C(=O)C(C)Cl)c(C)n1Cc1ccco1 (centres undefined)	0.3	101.2*	+	3.9	8.6
COc1cc2c(cc1OC)CN(C(=O)Cn1ccccc1=O)CC2	nt	79.3*	i	-1.5	nt
CCC1(C)Cc2c(sc3[nH]c(=S)[nH]c(=S)c23)CO1 (centres undefined)	nt	-1.8	i	26.9	nt
CC(=O)c1cc(-c2ccccc2)[nH]c1N1CCOCC1	0.2	11.5	i	44.1*	3.8
Cc1[nH]n(C(N)=S)c(=O)c1N=Nc1ccc(S(=O)(=O)N2CCCCCC2)cc1	-0.9	-3.7	i	39.9*	4.4
N/C(Cc1cccc2ccccc12)=N\OC(=O)c1cccs1	0.2	83.6*	+	-9.3	0.6
COc1cc(CN(C(=O)c2ccco2)c2ccc(C)cc2)ccc1O	-0.4	17.7	i	2.9	36.9*[fluorescence artefact?]
CC[n+]1c(C)sc2sc3ccccc3c21	1.1	15.2	+	nt	-2.3
Cc1cc(C)c2nc3sc(=Cc4ccc(-c5ccccc5C(=O)O)o4)c(=O)n3c2c1	nt	nt	nt	-105.8	nt
CCCCn1c(N)c(N(CC(C)C)C(=O)C2CC(=O)N(c3ccc(CC)cc3)C2)c(=O)[nH]c1=O (centres undefined)	nt	nt	nt	-6.1	nt
Cc1cc(C)c(NC(=O)NC(=O)c2ccc(F)cc2)c(C)n1	-1.2	76.5*	+	3.8	-3.9
CC(C)CN(C(=O)COC(=O)c1cc2c(s1)CCC2)C1CCS(=O)(=O)C1 (centres undefined)	0.1	86.5*	+	0.7	13.5
Cc1cc(=O)oc2c(CN3CCCC3)c(O)c(Cl)cc12	nt	61.1	i	12.0	nt
CN=C(Nc1cccc(Cl)c1)SC1CC(=O)N(c2ccc(OC)cc2)C1=O (centres undefined)	-0.3	0.7	i	7.1	4.8
CCCCNC(=O)NS(=O)(=O)c1ccc(NC(=O)CCC(=O)c2cccs2)cc1	nt	-16.3	i	0.2	nt
C[n+]1ccccc1/C=C1\Sc2ccccc2N1CCO	nt	nt	nt	-127.0	nt
CC(C)(C)NC(=S)NC(=O)C12CC3CCC(CC(C3)C1)C2	0.6	-7.7	i	23.3	-4.3
C[C@H](CO)N1C[C@H](C)[C@@H](CN(C)C(=O)NC2CCCCC2)Oc2ccc(NC(=O)C3CCCCC3)cc2C1=O	nt	nt	nt	10.2	nt
SMILES	PERK inhibitor	eIF4H FP inh	PABP FP inh	PABP1 MLLE inh	eIF4E 4G PPI
Cc1ccc(-c2cc(C(=O)Nc3ccc(S(=O)(=O)Nc4nccs4)cc3)c3ccccc3n2)c(C)c1	0.4	59.6*	+	22.4	-1.6
Cc1c(O)nc2sc3ccccc3n2c1=O	4.4*	21.7	i	nt	-4.5
Cc1ccccc1N=Cc1cc2c(cc1[N+](=O)[O-])OCO2	0.6	96.0	+	15.1	8.3
O=C1CC(N2CCN(Cc3ccc4c(c3)OCO4)CC2)C(=O)N1c1cccc2ccccc12 (centres undefined)	0.8	-4.4	i	-7.3	-0.5
COC(=O)C(C(=O)OC)=C(/C=C/N(C)C)N(C)C	1.3	-3.1	i	1.8	-9.1
O=C(c1cccc(S(=O)(=O)N2CCc3ccccc32)c1)N1CCN(c2ccccc2)CC1	nt	nt	nt	-1.4	nt
O=C1OC(Nc2cc(Br)cc3cccnc23)c2ccccc21 (centres undefined)	0.0	65.2*	+	8.3	1.3
C/C=C/c1ccc(OCCCNCC(C)O)c(OC)c1 (centres undefined)	-1.0	-3.0	i	11.6	-12.9
COCCn1nnnc1CN(Cc1cc2cc(OC)c(OC)cc2[nH]c1=O)C1CCCC1	-0.5	51.3*	+	4.6	2.8
Cc1ccc(S(=O)(=O)N2CCOCC2)cc1C(=O)N1CCN(S(=O)(=O)c2ccccc2F)CC1	nt	nt	nt	0.1	nt
Cc1ccc(NC(=O)CC2SC3=NCCN3C2=O)cc1 (centres undefined)	1.3	-2.1	i	43.8*	8.1
COc1ccc(OC)c(/C=C/C(=O)N2C(=O)c3cccc(N)c3C2=O)c1	0.2	7.8	i	39.7*	-33.3
O=C(N/N=C/c1cc2ccccc2[nH]1)c1ccccc1Cl	1.3	0.3	i	-5.8	-7.4
O=C(CNC(=O)C1CCCCC1)NC1=NCCS1	0.6	-6.8	i	39.7*	4.3
CCOC(=O)c1c(C2CC2)csc1NC(=O)COC(=O)CCS(=O)(=O)c1ccc(C)cc1	0.4	-3.6	i	0.2	-2.4
CCOc1cc(C(N)=O)cc(Br)c1OC	4.9*	8.5*	i	13.9	-4.6
S=c1[nH]nc(-c2ccco2)n1/N=C/c1ccc(Cl)cc1	1.2	1.7	i	-25.7	33.5*
COc1ccc(CN(C)C(=O)C2CSC3(C)CCC(=O)N23)cc1OC (centres undefined)	nt	nt	nt	-2.4	nt
CCc1ccc2[nH]c(=O)c(CN(Cc3ccccc3)Cc3nnnn3Cc3ccco3)cc2c1	-0.2	15.9	i	-12.1	-2.4
C[n+]1ccccc1/C=N/O	0.8	0.3	i	2.3	-1.7
CC(C)(C)c1[nH]nc2c1C(c1ccc(OC(=O)c3ccco3)cc1)C(C#N)=C(N)O2 (centres undefined)	-0.8	4.4	i	-3.3	42.9*
Cc1nc2ccccn2c1/C(O)=C1\C(=O)C(=O)N(CCN(C)C)C1c1ccco1 (centres undefined)	0.8	8.7	i	50.3*	0.8
Cc1c(Cl)cccc1NC(=O)CCC(=O)NNC(=O)c1ccccc1Cl	-0.6	-3.4	i	-8.1	64.5*
COc1cccc(/C=N/NC(=O)CCc2n[nH]c(=O)[nH]c2=O)c1O	0.8	6.7	i	-2.2	2.8
Nc1ccc(O)cc1C(=O)OCC(=O)c1ccc(C2CCCCC2)cc1	0.3	93.3*	+	1.4	-0.8
SMILES	PERK inhibitor	eIF4H FP inh	PABP FP inh	PABP1 MLLE inh	eIF4E 4G PPI
c1coc(C2Nc3cccc4cccc(c34)N2)c1	1.1	110.5*	+	nt	17.4
CC(C)Nc1nc(NC(C)C)nc(Oc2ccc(=O)n(C)n2)n1	-0.2	-5.1	i	0.5	-0.7
Oc1c(C(c2cccs2)N2CCN(c3ccccc3)CC2)ccc2cccnc12 (centres undefined)	0.2	4.0	i	nt	35.5*[fluorescence artefact?]
COc1cc2c(cc1OC)C1(CCCCC1)CN(C)C2	0.6	-8.4	i	3.7	-11.2
Cc1ccc(C(=O)NCC2CCCO2)cc1S(=O)(=O)N1CCCCC1 (centres undefined)	nt	-4.5	i	2.0	nt
CC1CCCN(CC(=O)Nc2cc(S(=O)(=O)N3CCOCC3)ccc2N2CCCC2)C1 (centres undefined)	nt	nt	nt	6.4	nt
CN(C)C(=S)Oc1ccccc1C1(C)OCCO1	nt	nt	nt	-5.5	nt
Cc1ccc(C(=O)CSc2n[nH]c(-c3ccco3)n2)cc1C	0.2	26.8	i	1.7	1.3
